Results filed as inconclusive are left out. The source made the active and inactive calls. How the source made its calls: active means hit-call score of the fitted dose curve at least 0.9, where 1 is the maximum; inconclusive means response in the unintended direction; inactive means score below 0.9.
Assay: Tanguay_ZF_120hpf_PE_legacy: (Legacy) Oregon State University Tanguay Lab 120 Hour Post-fertilization zebrafish Assay for Pericardial Edema (AID 2283640);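 on AC50: potency for increased incidence of pericardial edema versus DMSO baseline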
Description: Tanguay_ZF_120hpf_legacy is a whole embryo, multiplexed endpoint assay using zebrafish larvae exposed for 120 hours post fertilization on a 96-well plate.Tanguay_ZF_120hpf_PE_legacy is one of one assay component(s) measured or calculated from the Tanguay_ZF_120hpf_legacy assay. It is designed to make measurements of zebrafish development as detected with brightfield microscopy of developing zebrafish embryos.Data from the assay component Tanguay_ZF_120hpf_PE_legacy was analyzed into 1 assay endpoints. This assay endpoint, Tanguay_ZF_120hpf_PE_legacy, was analyzed in the positive analysis fitting direction relative to DMSO as the negative control and baseline of activity. Using a type of morphology reporter, gain-of-signal activity can be used to understand changes in developmentals as they relate to the whole embryo. To generalize the intended target to other relatable targets, this assay endpoint is annotated to the zebrafish development intended target family, where the subfamily is embryonic morphogenesis.
Zebrafish husbandry: Tropical 5D wild-type adult zebrafish were housed in at an approximate density of 1000 per 100 gallon tank at the Sinnhuber Aquatic Research Laboratory, Oregon State University, Corvallis, OR. Each tank was kept at standard laboratory conditions of 28C on a 14-h light/10-h dark photoperiod in fish water consisting of reverse osmosis water supplemented with a commercially available salt (Instant Ocean). Spawning funnels were placed into the tanks the night prior, and embryos were collected and staged. […] Ten microliters of each row of dilution plate 2 was added to 2 exposure plates. The final DMSO concentration used was 0.64% (vol/vol). Thirty-two embryos were also exposed to 5uM trimethyltin chloride (positive control). Plates were sealed to prevent evaporation and foil covered to reduce light exposure and kept in a 28C incubator. Embryos were statically exposed until 120 hpf. At 24 hpf, embryos were assessed for photomotor response using a custom photomotor response analysis tool (PRAT) and for developmental toxicity endpoints (MO24: mortality at 24 hpf, DP: developmental progression, SM: spontaneous movement, and NC: notochord distortion). At 120 hpf, locomotor activity was measured using Viewpoint Zebralab and assessed for 18 endpoints. Zebrafish acquisition and analysis program (ZAAP), a custom program designed to inventory, acquire, and manage zebrafish data, was used to collect developmental endpoints as either present or absent (i.e., binary responses were recorded). If mortality occurred for an embryo (at either 24 or 120 hpf), the non-mortality endpoints were not measured.

Row | SMILES | outcome | AC50
1 | Oc1cccc(O)c1 | inactive | 
2 | c1ccc2c(c1)Cc1ccccc1-2 | inactive | 
3 | CCCCCCCCOC(=O)CCCCCCCCC(=O)OCCCCCCCC | inactive | 
4 | CC(C)CCCCCCOC(=O)CCCCC(=O)OCCCCCCC(C)C | inactive | 
5 | CCCCC(CC)COC(=O)CCCCC(=O)OCc1ccccc1 (stereo not given) | inactive | 
6 | CCC(C)(C)C1CCC(O)CC1 (stereo not given) | inactive | 
7 | CC#C[C@]1(O)CC[C@H]2[C@@H]3CCC4=CC(=O)CCC4=C3[C@@H](c3ccc(N(C)C)cc3)C[C@@]21C |  | 73.3 µM (active)
8 | COc1ccc([N+](=O)[O-])cc1N | inactive | 
9 | OC1CCCCC1 | inactive | 
10 | CCN(CC)CCNc1ccc(CNC=O)c2sc3ccc(OC)cc3c(=O)c12 | inactive | 
11 | CCCCCCCC(=O)O | inactive | 
12 | c1ccc2c(c1)ccc1ccccc12 | inactive | 
13 | Cc1oc(-c2ccccc2)nc1CCOc1ccc(C[C@H](Nc2ccccc2C(=O)c2ccccc2)C(=O)O)cc1 | inactive | 
14 | Oc1cc2ccccc2c2ccccc12 |  | 31.9 µM (active)
15 | C=C(C)C(=O)OCCC(F)(F)C(F)(F)C(F)(F)C(F)(F)C(F)(F)C(F)(F)F | inactive | 
16 | OC1CCC(C2CCCCC2)CC1 (stereo not given) | inactive | 
17 | CC(O)CO (stereo not given) | inactive | 
18 | COCC(C)O (stereo not given) | inactive | 
19 | CCCCC(CC)COC(=O)CCCCC(=O)OCC(CC)CCCC (stereo not given) | inactive | 
20 | CN1CCC[C@H]1c1cccnc1 | inactive | 

Row | SMILES | outcome | AC50
21 | CC[C@H](C)[C@@H](C(=O)O)n1sc2ccccc2c1=O | inactive | 
22 | Cc1cc(C)c(O)c(C)c1 | inactive | 
23 | CCCCCCC(=O)O | inactive | 
24 | CCCOc1sc(C(=O)N2CCC(c3cc(CN)ccc3F)CC2)c(C)c1Br | inactive | 
25 | CCCCCCCCCCCCN1CCCC1=O |  | 35.8 µM (active)
26 | CC(C)(C)c1cc(C(C)(C)C)c(O)c(C(C)(C)C)c1 | inactive | 
27 | O=C(O)Cc1cc(I)c(Oc2cc(I)c(O)c(I)c2)c(I)c1 | inactive | 
28 | CC(C)(C)c1cccc(C(C)(C)C)c1O | inactive | 
29 | C#C[C@]1(O)CC[C@H]2[C@@H]3CCC4=CC(=O)CC[C@@H]4[C@H]3CC[C@@]21C | inactive | 
30 | CC(=O)CC(C)(C)O | inactive | 
31 | Nc1cccc2c(N)cccc12 | inactive | 
32 | C[C@@H]1C[C@H]2[C@@H]3CCC4=CC(=O)C=C[C@]4(C)[C@@]3(F)[C@@H](O)C[C@]2(C)[C@@]1(O)C(=O)COP(=O)(O)O | inactive | 
33 | CCCCCCCCC(=O)O | inactive | 
34 | OCCC(F)(F)C(F)(F)C(F)(F)C(F)(F)C(F)(F)C(F)(F)F | inactive | 
35 | COCC(C)OCC(C)O (stereo not given) | inactive | 
36 | CC1=C(/C=C/C(C)=C/C=C/C(C)=C/C(=O)O)C(C)(C)CCC1 |  | 0.193 µM (active)
37 | CC(C)(C)CC(C)(C)c1ccc(O)c(-n2nc3ccccc3n2)c1 | inactive | 
38 | CCOC(=O)CC(O)(CC(=O)OCC)C(=O)OCC | inactive | 
39 | O=c1c(-c2ccc(O)cc2)coc2cc(O)ccc12 | inactive | 
40 | CC(C)(C)c1ccc(O)c(C(C)(C)C)c1 | inactive | 

— PubChem BioAssay (EPA / NIEHS)
